The values below come from PubChem BioAssay (NCATS).

“And” between values parts separate entries of the source, which are not always exact repeats. Equal entries are not always repeated. Inconclusive results are not listed. The source made the active and inactive calls. Unless noted, the call rests on the fitted dose curve; in most records, active means well fitted curve in the direction sought with a large enough effect; inconclusive means small, poorly fitted or top-dose-only effect, or another doubt; inactive means no such curve, though single readings can be large; an effect the other way counts as inactive or inconclusive.

Experiment [1] in a line: qHTS Assay for Identifying Gametocytocidal Compounds (AID 743244).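 Further: on the % scale 0 is the no-effect control and ±100 the full control effect; actives lower the fluorescent signal which means gametocytes are killed.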 The settings on record: P. falciparum 3D7 stage III-V gametocytes, alamarBlue, 72 h; max response: stronger effect = lower value. In a few lines:
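In this qHTS viability screen, late-stage 3D7 gametocytes are incubated with compound for 72 h, then with alamarBlue for 24 h; reduced resorufin fluorescence marks killing.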
On the technique in general: qHTS replaces the single test concentration by a dilution series.

A short description of experiment [2]: qHTS profiling for inhibitors of Plasmodium falciparum (3D7) proliferation (AID 743322; call rule not given here;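 further: infected erythrocytes exposed to compound for 72 h before lysis; 100% = DMSO vehicle wells and 0% = 0.29 µM artemisinin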). The settings on record: P. falciparum 3D7 proliferation; at 28.7 µM (top of the series) unless noted. The gist of the method: (§1)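 Erythrocytes infected with P. falciparum (0.3% parasitemia, 2.5% hematocrit) incubated with compounds 72 h at 37 C, 5% CO2. Lysis with saponin/Triton buffer containing SYBR Green I, overnight at room temperature in the dark; DNA fluorescence (485/535 nm) normalised to 0.29 uM artemisinin and DMSO.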

Experiment [3] in a line: qHTS profiling for inhibitors of Plasmodium falciparum (DD2) proliferation (AID 743323; call rule not given here). The note with it: lower = more inhibition; at 28.7 µM (top of the series) unless noted. In a few lines:
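Parasite proliferation measured via DNA-dye fluorescence, as uninfected erythrocytes lack DNA. Cultures at 0.3% parasitemia and 2.5% hematocrit incubated 72 h with compound; signal scaled between vehicle and 0.29 uM artemisinin wells.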

Experiment [4] can be described thus: qHTS profiling for inhibitors of Plasmodium falciparum (HB3) proliferation (AID 743324).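 Further: 100% = DMSO vehicle wells and 0% = artemisinin-treated control wells.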 The settings on record: Plasmodium falciparum HB3 blood-stage proliferation; at 28.7 µM (top of the series) unless noted. In a few lines:
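P. falciparum HB3 grown in erythrocytes (0.3% parasitemia, 2.5% hematocrit final) with compound for 72 h at 37 C, 5% CO2. Parasite DNA detected by SYBR Green after saponin/triton lysis overnight; normalized to 0.29 uM artemisinin and DMSO.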

The nature of experiment [5]: qHTS profiling of the MIPE4 collection as inhibitors of Plasmodium falciparum (3D7) proliferation (AID 743344; call rule not given here;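 further: scaled between DMSO vehicle wells and 0.29 µM artemisinin as full inhibition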). The note with it: P. falciparum 3D7 in erythrocytes, SYBR Green DNA fluorescence, 72 h; at 28.5 µM (top of the series) unless noted. The gist of the method:
as §1

Experiment [6] can be described thus: qHTS profiling of the MIPE4 collection as inhibitors of Plasmodium falciparum (DD2) proliferation (AID 743345; call rule not given here). The note with it: P. falciparum Dd2 in erythrocytes, SYBR Green DNA, 72 h; at 28.5 µM (top of the series) unless noted. The gist of the method: as §1
Experiment [7] in a line: qHTS profiling of the MIPE4 collection as inhibitors of Plasmodium falciparum (DD2) proliferation (Rep 2) (AID 743346; call rule not given here). The note with it: P. falciparum Dd2 in erythrocytes, SYBR Green DNA, 72 h; at 28.5 µM (top of the series) unless noted. The gist of the method: as §1
Experiment [8] is described as follows: qHTS profiling of the MIPE4 collection as inhibitors of Plasmodium falciparum (HB3) proliferation (AID 743347; call rule not given here;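 further: plate controls were DMSO vehicle wells for no effect and artemisinin wells for full effect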). The note with it: P. falciparum HB3 in erythrocytes, SYBR Green DNA, 72 h; at 28.5 µM (top of the series) unless noted. The gist of the method: as §1
The nature of experiment [9]: Cell Proliferation Assay Versus the ED40515 IL2 Independent ATL cell lines (AID 1053194; calls by dose curve). The note with it: ED40515 IL2-independent ATL cells. In a few lines:
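Log-phase ED40515 cells grown without IL-2, 1000 cells/well in phenol red-free RPMI with 5% FBS, exposed to drugs 48 h at 37C. Viability read as CellTiter-Glo luminescence after 15 min at RT; DMSO and 9.2 uM bortezomib as controls.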

The nature of experiment [10]: Cell Proliferation Assay Versus the ED40515 IL2 Dependent ATL cell lines (AID 1053195; calls by dose curve). The settings on record: ED40515 IL2-dependent ATL cells. In a few lines:
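IL2-dependent ED40515 ATL cells grown with IL2, 1000 cells/well in phenol red-free RPMI + 5% FBS, exposed 48 hours at 37C. Viability by CellTiter-Glo luminescence after 15 min at RT; 9.2 uM bortezomib as control.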

Experiment [11] in a line: High-throughput drug toxicity screening in the BPDCN cell line Gen2.2 (AID 1224824; call rule not given here;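 further: cells exposed to compounds for 48 h before reading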). The note with it: Gen2.2 BPDCN cells; at 45.8 µM (top of the series) unless noted. The gist of the method: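 Gen2.2, 500 cells/well, phenol red-free RPMI/10% FBS/Pen-Strep; 48 h cpd, 37 °C/5% CO2; CTG lum, 15 min RT. Norm: DMSO = 100%, bortezomib 9.2 uM final = 0%.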
A short description of experiment [12]: High-throughput drug toxicity screening in the BPDCN cell line Cal-1 (AID 1224825; call rule not given here). The settings on record: Cal-1 BPDCN cell viability, qHTS; at 45.8 µM (top of the series) unless noted. The gist of the method: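 500 Cal-1 cells/well, RPMI + glutamine + 10% FBS (phenol red-free); cpd added by pin tool; 48 h, 37C, 5% CO2; CTG 15 min RT, lumi read. Normalised: DMSO 100%, bortezomib 9.2 uM 0%.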

The nature of experiment [13]: qHTS assay for measurement of the activity of small molecule inhibitors on Zika virus induced Caspase-3 activity in human astrocytoma cells (AID 1224859).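 Further: plate controls were ZIKV-infected untreated cells for no effect and uninfected cells for full effect.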 In a few lines:
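A cell-based luminescent caspase-3/7 assay used SNB-19 cells infected with ZIKV (2 FFU/cell) for 6 h following 1 h compound pretreatment.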

The nature of experiment [14]: qHTS Screen of the MIPE 4.0 Collection Against Ewings Sarcoma (RDES) (AID 1259252).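 Further: 100% = DMSO-treated cells and 0% = medium-only wells without cells; nearly all actives have a fitted effect of over 35% in size.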 In a few lines:
(§2)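 CellTiter-Glo luminescence after 48 h compound exposure (titration) gave viability; percent activity used DMSO-treated cells as no inhibition and medium-only wells as full inhibition. Cells grown in RPMI/5% FBS, dosed 4 h post-seeding.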

Experiment [15] is described as follows: qHTS Screen of the MIPE 4.0 Collection Against Ewings Sarcoma (EW8) (AID 1259255). Further: nearly all actives have a fitted effect of over 35% in size. Further: potency means the concentration at half of the fitted maximal effect.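 On viability: 100% = DMSO-treated cells and 0% = medium-only wells without cells.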 In a few lines:
as §2

In experiment [16] the target is Hexokinase-4 (Homo sapiens) + Glucokinase regulatory protein (Homo sapiens) (UniProt P35557+Q14397). Nature of the experiment: qHTS assay for inhibitors of recombinant human GCK-GKRP interaction: HTRF assay (AID 743207).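 Further: 0% = DMSO with GCK present and -100% = DMSO wells lacking GCK.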 In a few lines:
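Steps: dispense GCK–GKRP complex (5 nM each, GST- and FLAG-tagged) with 2 uM S6P; pin in compounds; add XL665/Eu-cryptate-labelled antibodies; incubate 60 min at room temperature; read time-resolved FRET at 665 and 615 nm.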

Experiment [17] is described as follows: qHTS assay for cell viability of HEK293 cells (AID 743288). Further: on the % scale 0 is the no-effect control and ±100 the full control effect; nearly all actives have a fitted effect of over 50% in size. The settings on record: ATP luminescence (CellTiter-Glo), 18 h; max response: stronger effect = lower value. The gist of the method: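 The Tox21 protocol used parental HEK293 cells treated for 18 h at 37 C with compounds delivered by pintool; ATP-coupled luminescence after 30 min at room temperature gave viability.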

Experiment [18] is described as follows: qHTS assay for cell viability of the p53RE-bla HCT-116 cell line (AID 743292). Further: on the % scale 0 is the no-effect control and ±100 the full control effect; nearly all actives have a fitted effect of over 55% in size. In a few lines: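 CellSensor p53RE-bla HCT-116 cells (4,000/well) pre-incubated 5 h at 37 C, then exposed to compounds in DMSO for 16 h at 37 C. Viability read as ATP content by CellTiter-Glo luminescence after 30 min at room temperature.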
The nature of experiment [19]: qHTS assay for measurement of the activity of small molecule inhibitors on Zika virus induced Caspase-3 activity in human iPSC derived neural progenitor cells (hNPCs) (AID 1224857). Further: % of control where 0% means no effect; nearly all actives have a fitted effect of over 65% in size. The gist of the method:
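In medium with heparin 2 ug/ml and cyclopamine 2 uM, hNPCs (350 cells/well) received compound for one hour and then Zika virus at 2 FFU/cell; caspase activity was measured by Caspase-Glo 3/7 luminescence 6 h post-infection.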

Experiment [20] in a line: qHTS Screen of the MIPE 4.0 Collection Against Ewings Sarcoma (TC71) (AID 1259253). Further: nearly all actives have a fitted effect of over 40% in size. Further: potency means the concentration at half of the fitted maximal effect. The gist of the method: as §2

Chain of Hexokinase-4 (Homo sapiens) + Glucokinase regulatory protein (Homo sapiens) (P35557 whole entry, looked up): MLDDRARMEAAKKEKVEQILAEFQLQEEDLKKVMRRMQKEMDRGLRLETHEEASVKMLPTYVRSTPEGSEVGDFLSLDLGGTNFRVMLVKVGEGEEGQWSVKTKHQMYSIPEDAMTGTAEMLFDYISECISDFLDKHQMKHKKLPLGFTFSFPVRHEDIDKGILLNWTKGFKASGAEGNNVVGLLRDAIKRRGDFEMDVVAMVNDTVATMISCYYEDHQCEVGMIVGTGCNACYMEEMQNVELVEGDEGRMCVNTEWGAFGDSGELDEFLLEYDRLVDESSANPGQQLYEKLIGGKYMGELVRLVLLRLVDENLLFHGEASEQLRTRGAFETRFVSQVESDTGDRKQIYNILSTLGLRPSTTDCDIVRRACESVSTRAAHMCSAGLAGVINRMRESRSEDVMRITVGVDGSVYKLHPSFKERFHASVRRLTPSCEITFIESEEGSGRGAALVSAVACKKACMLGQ
Chain of Hexokinase-4 (Homo sapiens) + Glucokinase regulatory protein (Homo sapiens) (Q14397 whole entry, looked up): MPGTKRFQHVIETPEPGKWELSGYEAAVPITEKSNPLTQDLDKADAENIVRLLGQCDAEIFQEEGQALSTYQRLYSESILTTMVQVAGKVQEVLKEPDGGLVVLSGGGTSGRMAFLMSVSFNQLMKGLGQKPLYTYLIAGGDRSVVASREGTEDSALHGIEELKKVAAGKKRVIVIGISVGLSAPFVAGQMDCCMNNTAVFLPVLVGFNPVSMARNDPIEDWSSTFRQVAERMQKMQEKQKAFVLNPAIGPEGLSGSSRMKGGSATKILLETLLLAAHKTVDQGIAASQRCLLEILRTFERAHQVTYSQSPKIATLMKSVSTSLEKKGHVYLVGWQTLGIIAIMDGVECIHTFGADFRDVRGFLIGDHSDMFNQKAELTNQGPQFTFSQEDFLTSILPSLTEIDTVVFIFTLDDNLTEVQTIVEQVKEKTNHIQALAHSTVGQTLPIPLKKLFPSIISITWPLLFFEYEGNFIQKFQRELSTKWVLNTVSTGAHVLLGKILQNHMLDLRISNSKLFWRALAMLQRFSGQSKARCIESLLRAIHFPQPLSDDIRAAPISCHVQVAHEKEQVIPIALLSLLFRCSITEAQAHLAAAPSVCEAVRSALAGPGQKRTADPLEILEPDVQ

Regarding `C[C@@H]1C[C@H]2[C@@H]3CCC4=CC(=O)C=C[C@]4(C)C3(F)[C@@H](O)C[C@]2(C)[C@@]1(O)C(=O)CO` (stereo not given in full), the max response in [1] was 2.96% (inactive). Besides, the remaining parasite growth % (stronger effect = lower value) in experiment [2] stood at 109%. The activity, percent of control in experiment [3] was determined as 95.7%. Moreover, the remaining proliferation (% of control), lower = more inhibition in experiment [4] stood at 85.9%. In [5], this compound displayed a parasite growth, % of DMSO control of 71.2%. In [6], this compound returned a parasite growth remaining, % of DMSO control (lower = more inhibition) of 96%. In experiment [7], the parasite growth, % of control (lower = inhibition) turned out to be 146%. Moreover, in [8], the growth, % of control turned out to be 95.5%. For the same compound, the Potency in experiment [9] was 20.9 µM (active).

Consider `CC[C@@H](C)[C@H](NC(=O)[C@H](CC1CCCCC1)NC(=O)c1ccno1)C(=O)N1CCC2(CCc3ccccc32)CC1`, for which the remaining parasite growth % (stronger effect = lower value) in [2] was -1.46%. Besides, the activity, percent of control in experiment [3] was -0.289%. Also, in experiment [4], the remaining proliferation (% of control), lower = more inhibition was -0.621%. In experiment [5], the parasite growth, % of DMSO control came out at 5.26%. Further, the parasite growth remaining, % of DMSO control (lower = more inhibition) in experiment [6] is 7.23%. In experiment [7], the parasite growth, % of control (lower = inhibition) was 14%. Also, the Potency in [10] is 2.64 µM (active). Moreover, the cell viability, % of control (lower = more cytotoxic) in [11] was 168%. For the same compound, the viability (% of control) in [12] came out at 111%. Besides, the Potency result in [13], in experiment [14] and in experiment [15] was “inactive” each time.

Consider `O=C1CCC(N2C(=O)c3ccccc3C2=O)C(=O)N1` (stereo not given), for which the outcome in experiment [16] was inactive. Moreover, the max response is 18.1% (inactive) and 27% (inactive) in experiment [1]; -7.06% (inactive) in experiment [17]. Also, the Potency entry in experiment [18], in experiment [19], in [13], in [14], in [20] and in experiment [15] was “inactive” in each case. For the same compound, in experiment [5], the parasite growth, % of DMSO control was found to be 93.4%. The compound also registered a parasite growth remaining, % of DMSO control (lower = more inhibition) in experiment [6] of 88.8%. Also, the parasite growth, % of control (lower = inhibition) in experiment [7] was 142%. The same compound showed a growth, % of control in experiment [8] of 114%. Besides, the cell viability, % of control (lower = more cytotoxic) in experiment [11] stood at 167%. For the same compound, the viability (% of control) in [12] turned out to be 95.9%.

With `NC(=O)c1ccc(-c2nc(-c3ccc4c(c3)OCO4)c(-c3ccccn3)[nH]2)cc1`, the remaining parasite growth % (stronger effect = lower value) in [2] worked out at 82.3%. Also, in experiment [3], the activity, percent of control turned out to be 88.1%. Moreover, the remaining proliferation (% of control), lower = more inhibition in experiment [4] is 71.6%. In experiment [5], this compound had a parasite growth, % of DMSO control of 42.9%. The compound further showed a parasite growth remaining, % of DMSO control (lower = more inhibition) in [6] of 55.7%. In addition, in experiment [7], the parasite growth, % of control (lower = inhibition) was found to be 32.2%. In addition, the Potency is 37.2 µM (active) in experiment [10], 14.8 µM (active) in experiment [20] and 16.6 µM (active) in experiment [15]. Further, the cell viability, % of control (lower = more cytotoxic) in experiment [11] is 624%. The viability (% of control) in experiment [12] is 113%. Further, the Potency entry in experiment [19], in [13] and in [14] was “inactive” each time.
